Test results published in PubChem BioAssay AID1159580 (chemical genetic matrix, 2015).
About 2,000 (36%) of roughly 5,500 compounds were called active. Roughly 18% stayed inconclusive and do not appear here. Rule as the data show it: active = normalized growth mostly below about 0.91 (no sharp cut-off); inconclusive = no clear call, values can overlap the other calls; inactive = mostly above about 0.92. Some of the results follow.

Test: chemical genetic growth profiling, strain panel (AID 1159580);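 also: tested at 20 µM; growth read once vehicle control cultures reached saturation at 30 °C; 1 = growth at the plate median or of vehicle wells; lower values mean less growth of the strain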
Conditions: growth OD

Measured: normalized growth

C1CCC(C(CC2CCCCN2)C2CCCCC2)CC1 (centres undefined)
active: S. cerevisiae deletion strains, locus YJR075W, strain HOC1, stronger effect = lower value 0.606 | S. cerevisiae deletion strains, locus YKL190W, strain CNB1, stronger effect = lower value 0.143 | S. cerevisiae deletion strains, locus YKR001C, strain vps1, stronger effect = lower value 0.0792 | S. cerevisiae deletion strains, locus YLR039C, strain RIC1, stronger effect = lower value 0.247 | S. cerevisiae deletion strains, locus YLR058C, strain SHM2, stronger effect = lower value 0.703 | S. cerevisiae deletion strains, locus YLR262C, strain YPT6, stronger effect = lower value 0.151 | S. cerevisiae deletion strains, locus YLR268W, strain sec22, stronger effect = lower value 0.605 | S. cerevisiae deletion strains, locus YLR320W, strain mms22, stronger effect = lower value 0.862 | S. cerevisiae deletion strains, locus YLR330W, strain CHS5, stronger effect = lower value 0.381 | S. cerevisiae deletion strains, locus YLR342W, strain FKS1 (second series), stronger effect = lower value 0.167 | S. cerevisiae deletion strains, locus YLR371W, strain rom2, stronger effect = lower value 0.266 | S. cerevisiae deletion strains, locus YLR418C, strain cdc73, stronger effect = lower value 0.423 | S. cerevisiae deletion strains, locus YML016C, strain PPZ1, stronger effect = lower value 0.363 | S. cerevisiae deletion strains, locus YML032C, strain rad52, stronger effect = lower value 0.877 | S. cerevisiae deletion strains, locus YMR058W, strain fet3, stronger effect = lower value 0.853 | S. cerevisiae deletion strains, locus YMR223W, strain ubp8, stronger effect = lower value 0.454 | S. cerevisiae deletion strains, locus YMR231W, strain pep5, stronger effect = lower value 0.0752 | S. cerevisiae deletion strains, locus YMR263W, strain SAP30, stronger effect = lower value 0.843 | S. cerevisiae deletion strains, locus YMR307W, strain GAS1, stronger effect = lower value 0.174 | S. cerevisiae deletion strains, locus YNL067W, strain RPL9B, stronger effect = lower value 0.793 | S. cerevisiae deletion strains, locus YNL233W, strain BNI4, stronger effect = lower value 0.245 | S. cerevisiae deletion strains, locus YNL307C, strain MCK1, stronger effect = lower value 0.267 | S. cerevisiae deletion strains, locus YNR052C, strain pop2, stronger effect = lower value 0.14 | S. cerevisiae deletion strains, locus YOL006C, strain TOP1, stronger effect = lower value 0.115 | S. cerevisiae deletion strains, locus YOR061W, strain CKA2, stronger effect = lower value 0.114 | S. cerevisiae deletion strains, locus YOR069W, strain VPS5, stronger effect = lower value 0.906 | S. cerevisiae deletion strains, locus YOR106W, strain vam3, stronger effect = lower value 0.458 | S. cerevisiae deletion strains, locus YOR136W, strain idh2, stronger effect = lower value 0.77 | S. cerevisiae deletion strains, locus YOR184W, strain ser1, stronger effect = lower value 0.608 | S. cerevisiae deletion strains, locus YOR270C, strain vph1, stronger effect = lower value 0.452 | S. cerevisiae deletion strains, locus YPL051W, strain arl3, stronger effect = lower value 0.886 | S. cerevisiae deletion strains, locus YPL055C, strain LGE1, stronger effect = lower value 0.4 | S. cerevisiae deletion strains, locus YPR163C, strain tif3, stronger effect = lower value 0.0807 | S. cerevisiae deletion strains, locus YPR167C, strain met16, stronger effect = lower value 0.844 | S. cerevisiae deletion strains, strain wtn01, stronger effect = lower value 0.317 | S. cerevisiae strains, strain wild type, stronger effect = lower value 0.314
inactive: S. cerevisiae deletion strains, locus YJR066W, strain TOR1, stronger effect = lower value 0.973 | S. cerevisiae deletion strains, locus YKL009W, strain mrt4, stronger effect = lower value 1 | S. cerevisiae deletion strains, locus YKL068W, stronger effect = lower value 1.01 | S. cerevisiae deletion strains, locus YKL085W, strain MDH1 (second series), stronger effect = lower value 0.996 | S. cerevisiae deletion strains, locus YKL085W, strain MDH1, stronger effect = lower value 0.996 | S. cerevisiae deletion strains, locus YKL160W, strain elf1, stronger effect = lower value 0.952 | S. cerevisiae deletion strains, locus YKR026C, strain gcn3, stronger effect = lower value 0.988 | S. cerevisiae deletion strains, locus YKR091W, strain srl3, stronger effect = lower value 0.989 | S. cerevisiae deletion strains, locus YLL001W, strain dnm1, stronger effect = lower value 0.992 | S. cerevisiae deletion strains, locus YLL026W, stronger effect = lower value 0.985 | S. cerevisiae deletion strains, locus YLL041C, strain sdh2, stronger effect = lower value 0.967 | S. cerevisiae deletion strains, locus YLR027C, strain aat2, stronger effect = lower value 0.977 | S. cerevisiae deletion strains, locus YLR102C, strain apc9, stronger effect = lower value 1.01 | S. cerevisiae deletion strains, locus YLR113W, strain HOG1, stronger effect = lower value 1.02 | S. cerevisiae deletion strains, locus YLR221C, strain rsa3, stronger effect = lower value 0.98 | S. cerevisiae deletion strains, locus YLR258W, strain gsy2, stronger effect = lower value 0.99 | S. cerevisiae deletion strains, locus YLR262C, strain YPT6 (second series), stronger effect = lower value 1.08 | S. cerevisiae deletion strains, locus YLR342W, strain FKS1, stronger effect = lower value 0.981 | S. cerevisiae deletion strains, locus YLR357W, strain rsc2, stronger effect = lower value 0.963 | S. cerevisiae deletion strains, locus YLR370C, strain arc18, stronger effect = lower value 0.981 | S. cerevisiae deletion strains, locus YLR384C, strain iki3, stronger effect = lower value 0.972 | S. cerevisiae deletion strains, locus YML120C, strain ndi1, stronger effect = lower value 0.973 | S. cerevisiae deletion strains, locus YML124C, strain tub3, stronger effect = lower value 0.954 | S. cerevisiae deletion strains, locus YMR078C, strain ctf18, stronger effect = lower value 1.02 | S. cerevisiae deletion strains, locus YMR125W, strain sto1, stronger effect = lower value 0.897 | S. cerevisiae deletion strains, locus YMR129W, stronger effect = lower value 0.972 | S. cerevisiae deletion strains, locus YMR205C, strain PFK2, stronger effect = lower value 0.93 | S. cerevisiae deletion strains, locus YNL071W, strain lat1, stronger effect = lower value 0.975 | S. cerevisiae deletion strains, locus YNL183C, strain NPR1, stronger effect = lower value 0.976 | S. cerevisiae deletion strains, locus YNL209W, strain ssb2, stronger effect = lower value 0.974 | S. cerevisiae deletion strains, locus YNL248C, strain rpa49, stronger effect = lower value 0.926 | S. cerevisiae deletion strains, locus YNL250W, strain rad50, stronger effect = lower value 1.01 | S. cerevisiae deletion strains, locus YNL271C, strain bni1, stronger effect = lower value 1.01 | S. cerevisiae deletion strains, locus YNL298W, strain CLA4, stronger effect = lower value 1.01 | S. cerevisiae deletion strains, locus YNL322C, strain KRE1 (second series), stronger effect = lower value 0.975 | S. cerevisiae deletion strains, locus YNR049C, strain mso1, stronger effect = lower value 0.99 | S. cerevisiae deletion strains, locus YOL147C, strain pex11, stronger effect = lower value 0.941 | S. cerevisiae deletion strains, locus YOR001W, strain rrp6, stronger effect = lower value 0.893 | S. cerevisiae deletion strains, locus YOR070C, strain gyp1, stronger effect = lower value 0.979 | S. cerevisiae deletion strains, locus YOR080W, strain dia2, stronger effect = lower value 0.988 | S. cerevisiae deletion strains, locus YOR083W, strain WHI5, stronger effect = lower value 0.94 | S. cerevisiae deletion strains, locus YOR144C, strain elg1, stronger effect = lower value 1.02 | S. cerevisiae deletion strains, locus YOR231W, strain MKK1, stronger effect = lower value 1.02 | S. cerevisiae deletion strains, locus YOR265W, strain rbl2, stronger effect = lower value 0.979 | S. cerevisiae deletion strains, locus YOR290C, strain snf2, stronger effect = lower value 0.869 | S. cerevisiae deletion strains, locus YOR316C, strain cot1, stronger effect = lower value 0.97 | S. cerevisiae deletion strains, locus YPL078C, strain atp4, stronger effect = lower value 0.973 | S. cerevisiae deletion strains, locus YPL106C, strain sse1, stronger effect = lower value 0.984 | S. cerevisiae deletion strains, locus YPL240C, strain hsp82, stronger effect = lower value 0.98 | S. cerevisiae deletion strains, locus YPL241C, strain CIN2, stronger effect = lower value 0.93 | S. cerevisiae deletion strains, locus YPL256C, strain CLN2, stronger effect = lower value 1.02 | S. cerevisiae deletion strains, locus YPR119W, strain clb2, stronger effect = lower value 0.935 | S. cerevisiae deletion strains, locus YPR141C, strain kar3, stronger effect = lower value 1.03
